hNpr1 antagonist: human Npr1 receptor antagonism. P16066. Potency, µM (top dose mostly 46.3 µM), usual class: inhibitors. hit rate 1.6% among 76,000. HEK293 hNpr1 GloSensor cGMP, ANP-stimulated luminescence. AID 1347048; calls by dose curve; note: nearly all actives have a fitted effect of over 60% in size
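HEK293 cells stably expressing human Npr1 and cGMP GloSensor pGS-40F, loaded 2 h with 2% GloSensor reagent, given compound 30 min at room temperature. Luminescence read before and 20 min after 0.1 nM hNppA.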
HEK cytotox: HEK 293 cell cytotoxicity | HEK 293 viability, ATP luminescence (CellTiter-Glo), 48-72 h | Potency, µM (top dose mostly 115 µM), usual class: inhibitors | hit rate 6.6% among 94,000; note: nearly all actives have a fitted effect of over 60% in size
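HEK 293 cells at 250 cells/well were exposed to compounds by pintool transfer for 48 or 72 hr at 37 degree Celsius, 5% CO2. Viability was read as ATP-coupled luminescence with CellTiter-Glo after 10 min at room temperature.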
3T3 cytotox: cytotoxic compounds in NIH 3T3 cells | NIH 3T3 viability, CellTiter-Glo ATP luminescence, 48-72 h | Potency, µM (top dose mostly 96.7 µM), most hits filed as inhibitors | hit rate 4.3% among 94,000; note: nearly all actives have a fitted effect of over 55% in size
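Cytotoxicity was measured by CellTiter-Glo ATP luminescence after 48 or 72 h compound exposure at 37 °C. Mouse NIH 3T3 fibroblasts were seeded at 400 cells/well and dosed by 23 nL pin transfer.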
FLuc inh-1: inhibitors of firefly (Photinus pyralis) luciferase; P08659; purified P. pyralis luciferase, luminescence, biochemical; Potency, µM (top dose mostly 115 µM), usual class: inhibitors; hit rate 2.5% among 76,000; note: nearly all actives have a fitted effect of over 65% in size
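Cell-free enzyme assay, 10nM P. pyralis luciferase, luciferin and ATP each at 10uM. Inhibition profiled over a 6-point titration, read as luminescence.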
FLuc SDR no ATP: stabilizes firefly luciferase without ATP; shares compounds with FLuc inh-1; Purified FLuc-C-HiBiT, Nano-Glo HiBiT luminescence, no ATP; Potency, µM (series often up to 32.7 µM), actives largely listed as activators; hit rate 7.8% among 1,300; AID 1963318; note: nearly all actives have a fitted effect of over 55% in size
FLuc SDR ATP: firefly luciferase binding stabilization, ATP added. Potency, µM (titrated, usually from 32.7 µM), hits mostly activators. purified FLuc-C-HiBiT + ATP, HiBiT complementation luminescence. shares compounds with FLuc inh-1. hit rate 8.7% among 1,300;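 note: signal reports ligand binding via conformational change of the enzyme rather than luciferase catalysis; nearly all actives have a fitted effect of over 55% in size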
FLuc inh-2: inhibitors of firefly luciferase enzymatic activity; shares compounds with FLuc inh-1; hit rate 42% among 1,300; purified FLuc-C-HiBiT enzyme, luciferin luminescence; Potency, µM (titrated, usually from 32.7 µM), actives largely listed as inhibitors; note: nearly all actives have a fitted effect of over 70% in size
Numbers stand for hits; . = inactive; ? = inconclusive; / = no result shown. Compounds with a hit are over-represented: about 11% of the library has one in this group of screens. Unless noted, calls come from the whole dose curve; as a rule, active = well fitted curve in the direction sought with a large enough effect; inconclusive = small, poorly fitted or top-dose-only effect, or another doubt; inactive = no such curve, though single readings can be large; an effect the other way counts as inactive or inconclusive.

SMILES	hNpr1 antagonist	HEK cytotox	3T3 cytotox	FLuc inh-1	others
COc1cc2c(cc1-c1ccc(CO)cc1)NC(=O)C21CCN(C)CC1	/	/	/	/	FLuc SDR no ATP=.;FLuc SDR ATP=.;FLuc inh-2=?
COc1cc2c(cc1-c1ccc(O)c(F)c1)NC(=O)C21CCN(C(C)=O)CC1	.	.	28.2µM	.
CCN1CCCCC12Cc1ccccc1CN(C(=O)Cc1ccc(OC)cc1)C2 (centres undefined)	/	.	.	/
O=C(c1cccs1)C1CCCN(Cc2cc3n(n2)CCNC3)C1 (centres undefined)	.	.	.	.
Cc1nc(-c2ccccc2Br)cc([C@H]2CN3CC[C@H]2C[C@@H]3CNC(=O)c2ccc(C(C)(C)C)cc2)n1	.	10µM	25.1µM	.
Cc1nc(-c2ccccc2Br)cc([C@H]2CN3CC[C@H]2C[C@@H]3CNC(=O)c2ccc(N(C)C)cc2)n1	.	28.2µM	?	.
COc1cc2c(cc1Oc1ccccc1)NC(=O)C21CCN(c2nccs2)CC1	.	?	.	.
CC(C)N1CC2CCC(C1)N2S(C)(=O)=O	/	.	.	/
CN1CCNc2cc(Nc3ccc(F)cc3)ncc2C1	.	?	?	3.16µM	FLuc SDR no ATP=.;FLuc SDR ATP=.;FLuc inh-2=20.2µM
CC(Cc1ccccn1)N(C)Cc1ccc(S(C)(=O)=O)cc1 (centres undefined)	.	?	.	.
Cc1nc(-c2cccs2)cc([C@H]2CN3CC[C@H]2C[C@@H]3CNC(=O)c2ccc(C(F)(F)F)cc2)n1	.	?	?	.
CC[C@H]1CN2CC[C@H]1C[C@@H]2CNCc1ccc(SC)cc1	.	?	?	.
Cc1nc(-c2cccs2)cc([C@H]2CN3CC[C@H]2C[C@@H]3CNS(=O)(=O)c2ccccc2)n1	.	28.2µM	20µM	.
Cc1ccc(CC(=O)N2CCN(C3CCN(Cc4cccnc4)C3=O)CC2)cc1 (centres undefined)	.	?	?	.
CN1CCNc2cc(Nc3ccc(F)c(Cl)c3)ncc2C1	?	?	50.1µM	0.794µM	FLuc SDR no ATP=.;FLuc SDR ATP=.;FLuc inh-2=12.8µM
COc1ccc2c(c1)C1(CCN(S(=O)(=O)c3ccc(Cl)cc3)C1)C(=O)N2C (centres undefined)	.	50.1µM	.	.
CCCSc1ncc(CN2CCCC3(CCNC3)C2)cn1 (centres undefined)	.	.	.	.
COc1cc2c(cc1-c1cccnc1)NC(=O)C21CCN(C(C)=O)CC1	.	.	?	.
Cc1nc(-c2ccco2)cc([C@H]2CN3CC[C@H]2C[C@@H]3CNC(=O)Nc2ccccc2)n1	.	89.1µM	?	.
COc1ccc(-n2cc(C3=CCN(CCN4CCOCC4)CC3)cn2)cc1	?	?	?	4.47µM	FLuc SDR no ATP=?;FLuc SDR ATP=?;FLuc inh-2=9.89µM
COc1cc2c(cc1Oc1ccccc1)NC(=O)C21CCN(c2ncc(F)cn2)CC1	.	89.1µM	?	.
COc1cc2c(cc1OCCN(C)C)NC(=O)C21CCN(Cc2ccccc2)CC1	.	?	?	.
O=C(NC[C@H]1C[C@@H]2CCN1C[C@@H]2CN1CCCCC1)c1ccc(C(F)(F)F)cc1	.	?	?	.
COc1cc2c(cc1Oc1ccccc1)NC(=O)C21CCN(Cc2ccccn2)CC1	.	56.2µM	?	.
Cc1nc(-c2ccccc2Br)cc([C@H]2CN3CC[C@H]2C[C@@H]3CNS(=O)(=O)c2cccs2)n1	.	79.4µM	79.4µM	.
SMILES	hNpr1 antagonist	HEK cytotox	3T3 cytotox	FLuc inh-1	others
Cc1nc(-c2ccco2)cc([C@H]2CN3CC[C@H]2C[C@@H]3CNC(=O)NC2CCCCC2)n1	.	?	100µM	.
CN1CCNc2cc(Nc3ccncc3)ncc2C1	.	?	?	.
O=C(Cc1ccc(F)cc1)N1CCN(C2CCN(CCc3ccccc3)C2=O)CC1 (centres undefined)	.	.	.	.
Cc1ccc(C(=O)NC[C@H]2C[C@@H]3CCN2C[C@@H]3c2cc(-c3ccccc3Br)nc(C)n2)cc1	.	?	?	.
Cc1nc(-c2ccco2)cc([C@H]2CN3CC[C@H]2C[C@@H]3CNC(=O)C2CCCCC2)n1	?	?	?	.
CC(C)CN(Cc1cccnc1)C1CN(C(=O)COc2ccc(F)cc2)C1	.	?	31.6µM	.
CCS(=O)(=O)N1CC(COC)C2(CCNCC2)C1 (centres undefined)	.	.	.	.
CC(C)CN1CCNc2cc(-c3ccccc3)ncc2C1	.	?	?	3.98µM	FLuc SDR no ATP=.;FLuc SDR ATP=.;FLuc inh-2=?
CN(C)c1ccc(C(=O)NC[C@H]2C[C@@H]3CCN2C[C@@H]3CN2CCc3ccccc3C2)cc1	.	89.1µM	31.6µM	.
COCCNC(=O)N1CCC2(C1)C(=O)N(C)c1ccc(OC)cc12 (centres undefined)	.	.	.	.
Cc1ccccc1-c1ccc2n(c1=O)C[C@H]1C[C@@H]2CN(C(=O)c2cccs2)C1	.	.	?	.
CC(C)c1nccn1C(C)C(=O)N1CCC(C#N)(c2ccccc2)CC1 (centres undefined)	.	?	?	.
O=C(Nc1ccccc1)Nc1ccc2n(c1=O)C[C@H]1C[C@@H]2CN(C(=O)c2ccccc2)C1	.	?	?	14.1µM	FLuc SDR no ATP=?;FLuc SDR ATP=.;FLuc inh-2=?
COc1cc2c(cc1-c1cnn(C)c1)NC(=O)C21CCN(C(C)=O)CC1	.	.	31.6µM	.
O=C(Nc1ccc2n(c1=O)C[C@H]1C[C@@H]2CN(C(=O)Nc2ccccc2)C1)c1ccncc1	.	.	?	.
Cn1nc(-c2cccs2)cc1[C@H]1CN2CC[C@H]1C[C@@H]2CNS(=O)(=O)c1ccccc1	.	.	?	.
Cc1nc(-c2cccs2)cc([C@H]2CN3CC[C@H]2C[C@@H]3CO)n1	.	.	15.8µM	.
Cc1nc(-c2cccs2)cc([C@H]2CN3CC[C@H]2C[C@@H]3CNC(=O)C(C)(C)C)n1	.	?	?	.
O=C1Nc2ccccc2CC12CCCN2Cc1ccccn1 (centres undefined)	/	.	.	/
c1cc2nc(C3CCCNC3)[nH]c2cn1 (centres undefined)	.	.	.	.
COc1ccc2c(c1)C1(CCN(C(=O)COc3ccc(Cl)cc3)C1)C(=O)N2C (centres undefined)	.	.	?	28.2µM
Cc1nc(-c2ccccc2)cc([C@H]2CN3CC[C@H]2C[C@@H]3CN(Cc2ccco2)Cc2ccco2)n1	.	?	22.4µM	.
